Where “and” joins values, the source holds several entries; their conditions need not be identical. Equal values may be shown once. Results filed as inconclusive are left out. Entries that show only a call come without a potency. Where a structure was tested more than once in an assay, its records may differ in their call. Calls of active or inactive are those of the source. The call rests on the fitted dose curve; in most records, active means well fitted curve in the direction sought with a large enough effect in the repeat runs; inconclusive means weak or mixed curves; inactive means no such curve, though single readings can be large; an effect the other way counts as inactive or inconclusive.
Columns and labels:
[1] = A CellTox Green Cytotoxicity Assay to monitor cytotoxicity in HEK293 cells - 32 hour (AID 1224881); further: nearly all actives have a fitted effect of over 40% in size; further: potency means the concentration at half of the fitted maximal effect
Procedure, shortened: (§1)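 Fluorescence intensity, read at 0, 8, 16, 24, 32 and 40 h of compound treatment, reflected dye binding to DNA of dead HEK293 cells; compounds (23 nL, DMSO) were added 5 h after plating cells with reagent.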

[2] = A CellTox Green Cytotoxicity Assay to monitor cytotoxicity in HepG2 cells - 0 hour (AID 1224882); further: nearly all actives have a fitted effect of over 35% in size
Procedure, shortened: (§2)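 Using 1536-well format, dye-containing HepG2 suspension was seeded, allowed 5 h at 37 C/5% CO2, dosed by pintool with compounds, positive and negative controls, and imaged for fluorescence across 40 h.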

[3] = A CellTox Green Cytotoxicity Assay to monitor cytotoxicity in HepG2 cells - 32 hour (AID 1224883); further: nearly all actives have a fitted effect of over 50% in size; further: potency means the concentration at half of the fitted maximal effect
Procedure, shortened: as §2

[4] = qHTS RealTime-Glo MT Cell Viability Assay in HEK293 cells - 24 hour (AID 1224886); further: nearly all actives have a fitted effect of over 50% in size; further: potency means the concentration at half of the fitted maximal effect; on activity change, negative = cytotoxicity: top concentration of the series differs between compounds
Procedure, shortened: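 HEK293 cells were seeded at 600 cells/well together with NanoLuc luciferase and cell-permeant prosubstrate, preincubated 5 h at 37 C/5% CO2, then given compound in DMSO by pintool. Luminescence from viable-cell prosubstrate reduction was read repeatedly over 40 h.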

[5] = A CellTox Green Cytotoxicity Assay to monitor cytotoxicity in HEK293 cells - 16 hour (AID 1224888); further: nearly all actives have a fitted effect of over 35% in size; further: potency means the concentration at half of the fitted maximal effect
Procedure, shortened: as §1

[6] = qHTS RealTime-Glo MT Cell Viability Assay in HepG2 cells - 16 hour (AID 1224885); further: nearly all actives have a fitted effect of over 50% in size; further: potency means the concentration at half of the fitted maximal effect
Procedure, shortened: (§3)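 HepG2 cells were seeded at 600 cells/well together with NanoLuc luciferase and a cell-permeant prosubstrate, preincubated 5 h at 37 C/5% CO2, then pin-dosed with compounds in DMSO. Nonlytic luminescence from viable cells was read at each time point.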

[7] = qHTS RealTime-Glo MT Cell Viability Assay in HEK293 cells - 8 hour (AID 1224887); further: nearly all actives have a fitted effect of over 50% in size; further: potency means the concentration at half of the fitted maximal effect; on activity change, negative = cytotoxicity: top concentration of the series differs between compounds
Procedure, shortened: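 Viable HEK293 cells reduce a cell-permeant prosubstrate; the product diffuses out and is consumed by NanoLuc in the medium to give light. Compounds went in after a 5 h incubation and plates were read over the treatment course.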

[8] = qHTS RealTime-Glo MT Cell Viability Assay in HepG2 cells - 0 hour (AID 1224889); further: nearly all actives have a fitted effect of over 50% in size; further: potency means the concentration at half of the fitted maximal effect
Procedure, shortened: as §3

[9] = A CellTox Green Cytotoxicity Assay to monitor cytotoxicity in HepG2 cells - 8 hour (AID 1224890); further: nearly all actives have a fitted effect of over 45% in size; further: potency means the concentration at half of the fitted maximal effect
Procedure, shortened: as §2

[10] = A CellTox Green Cytotoxicity Assay to monitor cytotoxicity in HEK293 cells - 8 hour (AID 1224884); further: nearly all actives have a fitted effect of over 35% in size; further: potency means the concentration at half of the fitted maximal effect
Procedure, shortened: as §1

Structure (SMILES)	Potency [1]	Potency [2]	Potency [3]	Potency [4]	Potency [5]	Potency [6]	Potency [7]	Potency [8]	Potency [9]	Potency [10]	cytotoxicity increase [1]	cytotoxicity [2]	cytotoxicity increase [3]	cytotoxicity increase [10]	activity change, negative = cytotoxicity [4]	cytotoxicity increase [9]
CCC(OC(C)=O)C(CC(C)NC)(c1ccccc1)c1ccccc1 (stereo unspecified)	62.2 µM (active)	inactive	55.4 µM (active)	55.4 µM (active)	62.2 µM (active)											
CC(O)C(=O)[O][Hg][c]1ccccc1 (stereo unspecified)	3.09 µM (active)	inactive	2.19 µM (active)	0.977 µM (active)	24.5 µM (active)	2.19 µM (active)	1.55 µM (active)	inactive	2.75 µM (active)							
CSC(=O)c1c(C(F)F)nc(C(F)(F)F)c(C(=O)SC)c1CC(C)C	inactive	inactive	inactive		inactive		inactive	inactive	inactive	inactive						
Cc1ccc([N+](=O)[O-])[c]2c1[O][Hg]2	0.674 µM (active)	inactive		3.38 µM (active)		2.39 µM (active)		inactive	3.79 µM (active)	inactive						
O=C1C[C@@H]2OCC=C3CN4CC[C@]56c7ccccc7N1[C@H]5[C@H]2[C@H]3C[C@H]46	inactive	inactive	inactive		inactive			inactive	inactive	inactive						
CCCCN(CCCC)C(=S)S	inactive	inactive		inactive	inactive	inactive	inactive	inactive	inactive	inactive						
CCCCC(CC)COC(=O)OOC(C)(C)C (stereo unspecified)	inactive	inactive		inactive	inactive	inactive		inactive	inactive	inactive						
Nc1ccc(Cl)cc1C(=O)c1ccccc1F	inactive	inactive		inactive	inactive	inactive		inactive	inactive	inactive						
Brc1cccc(-c2ccccc2)c1	49.3 µM (active)	inactive	inactive	inactive		inactive	inactive	inactive	inactive							
COc1ccc2[nH]cc(CCN(C(C)C)C(C)C)c2c1	inactive	inactive		inactive	inactive	inactive	inactive	inactive	inactive	inactive						
CC(Cc1ccccc1)N(C)Cc1ccco1 (stereo unspecified)	inactive	inactive		inactive	inactive	inactive		inactive	inactive	inactive						
CCOP(=S)(NC(C)C)Oc1ccccc1C(=O)OC(C)C (stereo unspecified)	inactive	inactive	inactive		inactive			inactive	inactive							
N#Cc1sc2c(=O)c3ccccc3c(=O)c=2sc1C#N	13.8 µM (active)	inactive		15.5 µM (active)	43.6 µM (active)	9.77 µM (active)	6.92 µM (active)	21.9 µM (active)	54.9 µM (active)	inactive						
ClC1=C(Cl)[C@]2(Cl)[C@@H]3[C@H]4C[C@H]([C@@H]5O[C@H]45)[C@@H]3[C@@]1(Cl)C2(Cl)Cl	inactive	inactive		inactive	inactive	inactive	inactive	inactive	inactive	inactive						
c1ccc2nc(N3CCNCC3)ccc2c1	inactive	inactive		inactive	inactive	inactive	inactive	inactive	inactive	inactive						
CC(C)=CC1C(C(=O)OC(C#N)c2cccc(Oc3ccccc3)c2)C1(C)C (stereo unspecified)	inactive	inactive		inactive	inactive	inactive	inactive	inactive	inactive	inactive						
C[C@]12C/C(=C/O)C(=O)C[C@@H]1CC[C@@H]1[C@@H]2CC[C@@]2(C)[C@H]1CC[C@]2(C)O	44.1 µM (active) and inactive	inactive		49.4 µM (active) and inactive	inactive	inactive	inactive	inactive	inactive	inactive						
O=C(O)[C@H](O)[C@@H](O)C(=O)O	inactive	inactive		inactive	inactive	inactive	inactive	inactive	inactive	inactive						

Structure (SMILES)	Potency [1]	Potency [2]	Potency [3]	Potency [4]	Potency [5]	Potency [6]	Potency [7]	Potency [8]	Potency [9]	Potency [10]	cytotoxicity increase [1]	cytotoxicity [2]	cytotoxicity increase [3]	cytotoxicity increase [10]	activity change, negative = cytotoxicity [4]	cytotoxicity increase [9]
CC(=O)[O-].CC(=O)[O-].CC(=O)[O-].[Sb+3]											3.11% [at 2.72 µM] (inactive)	-11% [at 2.72 µM] (inactive)	-22.1% [at 2.72 µM] (inactive)	-0.782% [at 2.72 µM] (inactive)	5.82% [at 2.72 µM] (inactive)	-8.87% [at 2.72 µM] (inactive)
C#CC1(O)CCCCC1	inactive	inactive		inactive	inactive	inactive	inactive	inactive	inactive	inactive						
CCC(C)c1cccc(C(C)CC)c1O (stereo unspecified)	30.9 µM (active)	inactive		inactive		inactive	inactive	inactive	19.5 µM (active)	inactive						
C[C@]12Cc3cn[nH]c3C[C@@H]1CC[C@@H]1[C@@H]2CC[C@@]2(C)[C@H]1CC[C@]2(C)O	inactive	inactive			inactive	inactive	inactive	inactive	inactive	inactive						
C=Cc1cccc(CCl)c1	inactive	inactive	inactive	inactive		inactive	inactive	inactive	inactive							
Oc1cc(Cl)c(Cl)c(Cl)c1Cl	inactive	inactive		47.8 µM (active)	inactive	inactive		inactive	inactive	inactive						
CCN(CC)C(=O)N[C@@H]1C=C2c3cccc4[nH]cc(c34)C[C@@H]2N(C)C1	inactive	inactive		inactive	inactive	inactive	inactive	inactive	inactive	inactive						
COC(=O)c1cc(Oc2ccc(Cl)cc2Cl)ccc1[N+](=O)[O-]	inactive	inactive	inactive					inactive	inactive	inactive						
CN(C)C(=S)SSC(=S)N(C)C	4.83 µM (active) and 1.23 µM (active) and 213 nM (active)	inactive		272 nM (active) and 195 nM (active) and 21.3 µM (active)	43 µM (active) and 38.9 µM (active)	48.3 µM (active) and 1.74 µM (active) and 2.68 µM (active)	43 µM (active) and 27.5 µM (active)	inactive		49 µM (active) and inactive						
CCOP(=S)(OCC)SC(CCl)N1C(=O)c2ccccc2C1=O (stereo unspecified)	inactive	inactive		inactive		inactive	inactive		inactive	inactive						
CN1CCc2cc(Cl)c(O)cc2[C@H]2c3ccccc3CC[C@@H]21	inactive	inactive			inactive	inactive	inactive	inactive	inactive	inactive						
O=NN(CCO)CCO	inactive	inactive		inactive	inactive	inactive	inactive	inactive	inactive	inactive						
O=C1C2(Cl)C3(Cl)C4(Cl)C(Cl)(Cl)C5(Cl)C3(Cl)C1(Cl)C5(Cl)C24Cl (stereo unspecified)	38.3 µM (active) and 52.6 µM (active)	inactive		17.1 µM (active) and 41.8 µM (active)	42.9 µM (active) and 52.6 µM (active)	48.2 µM (active) and 46.9 µM (active)		inactive	21.5 µM (active) and 41.8 µM (active)	34.1 µM (active) and 52.6 µM (active)						
COC(=O)C(C)N(C(=O)c1ccco1)c1c(C)cccc1C (stereo unspecified)	inactive	inactive		inactive	inactive	inactive	inactive	inactive	inactive	inactive						
C[C@H]1[C@H](c2ccc(Cl)cc2)SC(=O)N1C(=O)NC1CCCCC1	inactive	inactive	inactive	43.6 µM (active)	inactive		38.9 µM (active)	inactive	inactive							
CCCCC(CC)COC(=O)c1ccccc1C(=O)OCC(CC)CCCC (stereo unspecified)	inactive	inactive	inactive	inactive	inactive	inactive		inactive	inactive							
CCCCCCCc1ccc(O)cc1	43.6 µM (active)	inactive	21.9 µM (active)	12.3 µM (active)	43.6 µM (active)		6.17 µM (active)	inactive	24.5 µM (active)							

Reference: PubChem BioAssay (Tox21)
